Screening results as filed in PubChem.
Compounds with a hit are over-represented: about 1.6% of the library has one in this group of screens.
KCNQ2 block – rat KCNQ2 potassium channel inhibitors, primary screen, cell-based, CHO-K1, FluxOR thallium flux, B-score; Potassium voltage-gated channel subfamily KQT member 2 (Rattus norvegicus), O88943; 20 min; active compounds read low; B-score at 10 µM; 310,000 compounds, 1.1% hits;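 active means fluorescence ratio B-score at most minus 3 library SDs, with starting brightness B-score within 2 library SDs, cut at about -5.5 in these data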
Target sequence (O88943 whole entry, looked up): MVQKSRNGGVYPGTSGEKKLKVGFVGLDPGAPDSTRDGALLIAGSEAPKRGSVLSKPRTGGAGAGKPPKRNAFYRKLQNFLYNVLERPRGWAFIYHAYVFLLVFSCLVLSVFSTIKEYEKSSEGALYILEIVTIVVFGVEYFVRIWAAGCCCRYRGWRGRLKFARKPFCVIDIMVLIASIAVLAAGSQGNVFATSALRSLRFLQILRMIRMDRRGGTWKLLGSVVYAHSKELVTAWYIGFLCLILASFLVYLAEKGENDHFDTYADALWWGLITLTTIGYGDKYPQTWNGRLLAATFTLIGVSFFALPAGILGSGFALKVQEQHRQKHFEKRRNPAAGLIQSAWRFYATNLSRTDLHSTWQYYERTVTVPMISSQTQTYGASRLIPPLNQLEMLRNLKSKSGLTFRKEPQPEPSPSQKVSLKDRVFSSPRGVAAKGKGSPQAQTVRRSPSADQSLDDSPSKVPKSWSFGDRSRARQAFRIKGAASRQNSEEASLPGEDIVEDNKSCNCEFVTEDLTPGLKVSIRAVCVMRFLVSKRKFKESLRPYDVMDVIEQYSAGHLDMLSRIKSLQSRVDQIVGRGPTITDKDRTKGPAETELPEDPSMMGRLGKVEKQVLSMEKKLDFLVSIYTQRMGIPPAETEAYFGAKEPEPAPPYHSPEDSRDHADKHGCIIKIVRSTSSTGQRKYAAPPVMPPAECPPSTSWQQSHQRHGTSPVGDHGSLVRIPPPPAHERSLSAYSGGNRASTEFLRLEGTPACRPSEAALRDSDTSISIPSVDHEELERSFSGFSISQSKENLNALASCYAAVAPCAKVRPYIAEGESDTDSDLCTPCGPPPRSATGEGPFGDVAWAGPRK
KCNQ2 pot – potentiators of rat KCNQ2 potassium channel | CHO-K1 KCNQ2, FluxOR thallium flux fluorescence; active compounds read high | B-score at 10 µM | 310,000 compounds, 0.54% hits | AID 2239, 2010;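 active means fluorescence ratio B-score at least 3 SD of library B-scores, with initial fluorescence B-score within 3 of them, cut at about 5.3 in these data; same plate scores as AID 2156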;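 further: B-score of peak minus minimum over baseline fluorescence ratio after K+ and Tl+ stimulus; positive B-score means potentiation of KCNQ2 with more thallium influx and brighter signal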
KCNQ2 block conf – rat KCNQ2 potassium channel inhibitors, confirmation, cell-based, thallium flux; AID 493025, 2011; 1,000 compounds, 57% hits; shares compounds with KCNQ2 block; activity change, negative = inhibition, % at 10 µM; KCNQ2-expressing cells, inhibition; active compounds read low;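 further: 0% = vehicle wells and values are ratio percent relative to vehicle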
KCNQ1 spec – human KCNQ1 channel inhibition, counter-screen for KCNQ2 inhibitor project, cell-based, FluxOR thallium flux | shares compounds with KCNQ2 block | KCNQ1-expressing cells, FluxOR thallium flux fluorescence; active compounds read low | activity change, negative = inhibition, % at 10 µM | 1,000 compounds, 15% hits | AID 493026, 2011;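 active means activity change at least 3 SD of negative controls below their mean in both duplicate wells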;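 further: CHO cells stably transfected with KCNQ1 and depolarized by potassium stimulus; peak minus minimum fluorescence over baseline after thallium addition; 0% = vehicle negative control and -100% = blank without thallium stimulus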
CHO Tl ctr – thallium flux change in parental CHO cells, counter-screen for KCNQ2 inhibitor project | active compounds read low | 1,000 compounds, 14% hits | activity change, % at 10 µM | shares compounds with KCNQ2 block | AID 493029, 2011;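 further: 0% = vehicle negative controls with stimulus buffer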
KCNQ2 inh confirm – rat KCNQ2 channel inhibitors, confirmation, cell-based, automated patch clamp, single concentration; shares compounds with KCNQ2 block; KCNQ2-expressing cells, automated patch clamp current; calls only at 10 µM; 550 compounds, 49% hits; AID 588531, 2011
Numbers without * were called inactive; i = inactive; . = not tested or not shown; + = active, no number. Unless noted, how the calls were made is not given here.

SMILES	KCNQ2 block	KCNQ2 pot	KCNQ2 block conf	KCNQ1 spec	CHO Tl ctr	others
CCOC1OC(=O)C(Cl)=C1Nc1cc(C)ccc1C (stereo not drawn)	i	.	.	.	.
O=C(NCc1ccc(Cl)cc1)C1CCN(c2nnc(N3CCCC3=O)s2)CC1	i	0.7	.	.	.
N#Cc1ccc(C(=O)CN2CCN(c3ccccc3)CC2)cc1	i	0.07	.	.	.
Cn1c2ccccc2c2c(C(=O)O)cn(C3CCCC3)c(=O)c21	i	.	.	.	.
COc1cccc(C(=O)C(C#N)=C(SC)SC)c1	i	.	.	.	.
CCc1nc(SCC(=O)N2c3ccccc3CC2C)c2c(C)c(C)sc2n1 (stereo not drawn)	-6.7*	-6.7	-20%*	i	i	KCNQ2 inh confirm=i
O=C(CCSc1ccc(Cl)c(Cl)c1)NC12CC3CC(CC(C3)C1)C2	-11*	-11	i	i	i
Cc1ccc(SCc2nc(N)nc(Nc3ccccc3C)n2)c(C)c1	i	2.7	.	.	.
CCOc1ccc2[nH]c(=O)c(CN(Cc3cccs3)C(CC)c3nnnn3C(C)(C)CC)cc2c1 (stereo not drawn)	i	.	.	.	.
CN1CCN(CC(=O)N2CCn3c4c(c5cc(C6CCCCC6)ccc53)CCCC42)CC1 (stereo not drawn)	-13*	-13	-30%*	i	i	KCNQ2 inh confirm=i
Cc1ccc(Sc2ccc(NC(=O)c3ccc(S(C)(=O)=O)cc3Cl)cc2)cc1	-8.8*	-8.8	i	i	i
Cc1ccc(S(=O)(=O)N(CC(=O)NCCC2=CCCCC2)Cc2ccccc2F)cc1	-7*	-7	i	i	i
CC(=O)N1CCOc2ccc(S(=O)(=O)NCc3ccccc3Cl)cc21	i	.	.	.	.
N#Cc1nc(COc2ccc(F)cc2)oc1N1CCC(Cc2ccccc2)CC1	-8.9*	-8.9	-42%*	-42%*	-32%*	KCNQ2 inh confirm=i
COC(=O)C(Cc1ccc(OC(=O)c2ccccc2Cl)cc1)N1Cc2ccccc2C1=O (stereo not drawn)	i	.	.	.	.
COc1ccc(C(=O)Nc2nnc(CCS(=O)(=O)c3ccc(C)cc3)s2)cc1	i	1.6	.	.	.
CC(C)CN(C)Cc1c(C(=O)N2CCc3ccccc3C2)nc2ccc(Cl)cn12	-8.7*	-8.7	-32%*	-38%*	-25%*	KCNQ2 inh confirm=+
CC(C)CCNc1nc(-c2ccco2)c2c(c1C#N)CCCC2	-6.8*	-6.8	i	i	i
CCCN(CCC)S(=O)(=O)c1cc2c3c(c1)CCN3C(=O)CC2	i	.	.	.	.
CCOc1ccccc1C(=O)Nc1ccc(-n2nncc2C(C)(C)C)cc1	i	0.02	.	.	.
Cc1cc(NC(=O)Cn2nc(C(=O)O)c3ccccc3c2=O)c([N+](=O)[O-])cc1C	i	.	.	.	.
O=C(NCCCOc1cccc(CN2CCCCC2)c1)c1ccc(Cl)c(Cl)c1	i	.	.	.	.
Cc1ccc(S(=O)(=O)Nc2ccc(N=Nc3ccc(O)cc3)cc2)cc1	-8.7*	-8.7	i	i	i
COC(=O)NN1C(=O)C(c2ccccc2)=C(c2ccc(Cl)cc2)C1=O	-8.8*	-8.8	i	i	i
COC(=O)c1cn(NC(=O)c2cc(OC)cc(OC)c2)c(=O)c2ccccc12	i	0.43	.	.	.
SMILES	KCNQ2 block	KCNQ2 pot	KCNQ2 block conf	KCNQ1 spec	CHO Tl ctr	others
CN(C)CCNC(=O)/C(=C/c1ccc(-c2ccc(Cl)cc2Cl)o1)NC(=O)c1ccccc1	-9.5*	-9.5	-39%*	-35%*	-33%*
CCOc1ccc(CN(CCC#N)C(=S)NC(=O)c2ccccc2)cc1	i	0.91	.	.	.
COc1ccc(CCNC(=O)c2nnn(CC(=O)Nc3cccc(F)c3)c2N)cc1OC	i	.	.	.	.
COc1ccc(CNC(=O)C(c2ccco2)N(C(=O)c2snc(C(N)=O)c2N)c2cccc(OC)c2)cc1 (stereo not drawn)	i	.	.	.	.
Cc1ccc(-n2nnnc2SCC(=O)c2cc(C)n(-c3cc(C)on3)c2C)c(C)c1	-7.5*	-7.5	i	i	i
C=CCn1c(SCc2ccc(C(=O)OC)cc2)nnc1-c1sc(N)nc1C	i	0.11	.	.	.
CN1/C(=C\C(=O)c2cccnc2)C(C)(C)c2ccccc21	i	.	.	.	.
O=C(NCc1ccc(Cl)cc1)C1CCC(=O)N(C2CCCCCC2)C1 (stereo not drawn)	i	.	.	.	.
Cc1ccc(C2C(N)C(=O)N2c2ccc(C)cc2)cc1 (stereo not drawn)	i	0.47	.	.	.
O=C1NC(=O)N(Cc2ccccc2F)C1=O	i	0.44	.	.	.
CC1(C)Cc2c(sc(NC(=O)C(=O)NCC3CCCO3)c2C(N)=O)CO1 (stereo not drawn)	i	.	.	.	.
O=C(C1COc2ccccc2O1)N1CCN(Cc2ccc(Br)cc2F)CC1 (stereo not drawn)	i	.	.	.	.
Cc1cc(C)cc(NC(=O)C2CC3CCC2C3)c1 (stereo not drawn)	i	0.29	.	.	.
O=C(COC(=O)c1ccccc1C(=O)c1ccc(Cl)cc1)NC(c1ccccc1)c1ccccc1	-8.7*	-8.7	i	i	i
COc1ccc(C(=O)c2c(C)c3ccccc3n2CC(O)CNC(C)C)cc1 (stereo not drawn)	i	0.75	.	.	.
O=C(c1c(F)cccc1F)N1CCCC(c2nc(-c3cccs3)no2)C1 (stereo not drawn)	i	.	.	.	.
Cc1ccccc1NC1=NC(=S)N(c2ccccc2)C12CCOC(C)(C)C2 (stereo not drawn)	i	0.22	.	.	.
CC(C)(C)c1ccc(S(=O)(=O)NCCc2ccncc2)cc1	i	.	.	.	.
COc1cc2c(C(=O)N3CCN(c4ccccc4)CC3)c(C)oc2cc1Br	-7.4*	-7.4	-37%*	i	i	KCNQ2 inh confirm=+
CCOc1ccc2[nH]c(=O)c(C(c3nnnn3C3CCCCC3)N3CCN(CC)CC3)cc2c1 (stereo not drawn)	i	0.77	.	.	.
COc1ccc(CN(C)C(=O)c2cccc(C(=O)N(C)Cc3ccc(OC)cc3)c2)cc1	i	1.4	.	.	.
O=[N+]([O-])c1ccc(CN2CCC(Cc3ccccc3)CC2)cc1	i	0.36	.	.	.
COc1cccc(-c2nc(-c3ccc4c(c3)-c3ccccc3S4(=O)=O)c(-c3ccccc3)[nH]2)c1OC	-8.9*	-8.9	-26%*	i	i	KCNQ2 inh confirm=i
CCOC(=O)c1c(NC(=O)CS(=O)(=O)c2cn(CC)c3ccccc23)sc2c1CCCC2	-11*	-11	-36%*	i	i	KCNQ2 inh confirm=+
Cc1nc2ccccc2c(=O)n1-c1cccc(NC(=O)c2cccs2)c1	i	0.47	.	.	.
O=C(c1cc(C(=O)N2CCOCC2)c2nc3ccccc3n2c1)c1ccccc1O	i	.	.	.	.
